Sampled rows, rich in hits. Any-hit rate of the full collection: about 12%.
FMDV antiviral = High Throughput Screening for Foot and Mouth Disease Virus Antivirals. FMDV antiviral cell-based qHTS. Potency, µM (titrated, usually from 57.9 µM), for inactives: at the top dose activity change, negative = inhibition, most hits filed as inhibitors. 1.2% of 410,000 active. AID 1159524, 2015; calls by dose curve; tested in HEK293T cells; also: read-out not given here; potency is read from the fitted curve at half-maximal effect; % is scaled to controls: 0 for no effect and ±100 for the full control effect; nearly all actives have a fitted effect of over 45% in size
Sm TGR inh = qHTS Assay for the Inhibitors of Schistosoma Mansoni Peroxiredoxins; Schistosoma mansoni thioredoxin glutathione reductase (TGR), Q962Y6; purified TGR, DTNB reduction, TNB absorbance 405 nm; Potency, µM (highest dose often 114 µM), inactives show at the highest dose activity change, negative = inhibition, most hits filed as inhibitors; 3% of 360,000 active; active = well fitted inhibition curve with a large enough effect; inconclusive = small, poorly fitted or top-dose-only effect; inactive = no such curve, though single readings can be large or run the other way; also: potency is read from the fitted curve at half-maximal effect; % is scaled to controls: 0 for no effect and ±100 for the full control effect; nearly all actives have a fitted effect of over 60% in size
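First, TGR (20 nM dispensed) and NADPH were mixed with compound. Second, a 15 min room-temperature incubation followed. Third, further NADPH and then DTNB were added to start the reaction. Finally, TNB absorbance was monitored kinetically.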
Shiga toxin inh = A qHTS for Small Molecule Inhibitors of Shiga Toxin | inhibition, % at 38.7 µM | 9.2% of 290,000 active | Vero cells, Shiga toxin protein synthesis inhibition reporter; in the data active = inhibition mostly above about 28%, no sharp cut-off; inactive = mostly below about 43%; also: 0% is about no effect
CHX counter = Cycloheximide Counterscreen for Small Molecule Inhibitors of Shiga Toxin. cell reporter, cycloheximide protein synthesis inhibition counterscreen. max response, %. 12% of 300,000 active; in the data active = max response mostly above about 13%, no sharp cut-off; inactive = mostly below about 14%; also: read at 38.3 µM for the half of the compounds with a filed dose; 0% is about no effect
* = called active by the depositor; ? = inconclusive; nt = no result shown; + = active, no number; [ ] = dose if it differs, or a comment.

SMILES	FMDV antiviral	Sm TGR inh	Shiga toxin inh	CHX counter
O=C(NNc1nc2c(F)cccc2s1)c1ccc(F)cc1	-16%	-2%	9	12
CCCC(=O)NCCc1c(I)[nH]c2ccc(OC)cc12	1%	nt	nt	nt
O=C(c1ccc2nc(-c3ccco3)c(-c3ccco3)nc2c1)N1CCN(c2ccccc2)CC1	?	35µM*	18	-2
CCc1cccc(NC(=O)CN(C)S(=O)(=O)c2ccc3c(c2)n(C)c(=O)c(=O)n3C)c1	-11%	-1%	nt	nt
COc1cccc(NC(=O)CCN2CCN(CCO)CC2)c1	-16%	1%	nt	nt
CCOc1ccc(N2C(=O)c3ccccc3C2=O)cc1	31%	-3%	8	8
O=C(N/N=C/c1cccs1)c1ccc2nc[nH]c2c1	46%	-2%	49	20
CN1C(=O)N(C)C(=O)C2(Cc3ccccc3N3CCCC32)C1=O (stereo not given)	4%	?	4	0
COc1ccc(OC)c(NC(=O)c2c(NCc3cccs3)sc3c2CCCCC3)c1	27%	40µM*	nt	nt
Cc1c(C(=O)NCc2ccc(Cl)c(Cl)c2)sc(=O)n1Cc1ccc(S(C)(=O)=O)cc1	35µM*	nt	nt	nt
O=C(NC1CCCC1)c1ccc(CS(=O)(=O)Cc2ccccc2F)o1	2%	?	-6	-1
COc1cc(N)ccc1NC(=O)c1cc2ccccc2o1	33%	-14%	64*	42*
COc1cc(OC)cc(-c2c(C#Cc3ccsc3)c3cc(-c4ccc5cc[nH]c5c4)ccc3n2C)c1	8%	25µM*	nt	nt
CCOC(=O)Cc1csc(NC(=O)c2sc3nc4ccc(CC)cc4cc3c2N)n1	23%	11%	81*	24*
CCCCCC1C(=O)O[C@H](C)[C@@H](NC(=O)c2cccc(NC=O)c2O)C(=O)OC(C)C1OC(=O)CC(C)C (stereo not given in full)	40µM*	nt	nt	nt
CCC(C)c1ccc(O)c(NC(=O)c2cccnc2)c1 (stereo not given)	13%	-7%	-15	-2
Cc1ccc2nc(NC(=O)CS(=O)(=O)Cc3ccccc3)sc2c1	0%	4%	23	4
O=S(=O)(c1ccc2nc(-c3ccco3)c(-c3ccco3)nc2c1)N1CCOCC1	-15%	1.6µM*	18	8
Cc1cccc(Cc2nc3ccccc3[nH]2)c1	4%	nt	nt	nt
COc1ccc(-n2c(=O)c3c(c4cc(OC)ccc4n3C)n(CC(=O)NCC3CCCO3)c2=O)cc1 (stereo not given)	27%	-1%	nt	nt
O=C(CC1C(=O)NCCN1Cc1ccc(Cl)c(F)c1)NC1CCC1 (stereo not given)	-10%	40µM*	-3	-4
COc1ccc(CNC(=O)C2=C(C)C(=O)OC23CCN(C(C)=O)CC3)cc1	9%	22%	nt	nt
CCOc1ccc(N=Nc2c(N)[nH][nH]c2=O)cc1	18%	5%	68*	78*
CCOC(=O)C(C)Sc1nc(-c2ccccc2Cl)cc(-c2ccccc2)c1C#N (stereo not given)	0%	8%	nt	nt
CC1(C)Cc2nc3sc(C(=O)NCCO)c(N)c3cc2CO1	49%	-8%	51*	19*
SMILES	FMDV antiviral	Sm TGR inh	Shiga toxin inh	CHX counter
CSc1nc(NCCN(C)C)c2sc3nc(-c4ccco4)c4c(c3c2n1)CCC4	9%	nt	nt	nt
O=C(NCc1ccc(Cl)cc1)C1CCN(S(=O)(=O)Cc2ccccc2)CC1	-19%	-16%	nt	nt
COc1ccc(C2C(C#N)=C(N)Oc3cc4c(cc32)OCO4)cc1 (stereo not given)	nt	2%	-7	2
CC1(C)C(=O)CC[C@]2(C)C3C(=O)C=C4[C@H]5C[C@@](C)(C(=O)O)CC[C@]5(C)CC[C@]4(C)[C@]3(C)CC[C@@H]12 (stereo not given in full)	-16%	-14%	-5	-4
Cc1ccc(C(=O)NCc2ccc3c(c2)OCO3)c(C)c1	39%	1%	17	11
O=C(NCCC1=CCCCC1)NC12CC3CC(CC(C3)C1)C2	-24%	-3%	70*	44*
COCCNC(=O)c1cnn(-c2ccc(C)cc2C)c1C1CCN(C(=O)OC(C)(C)C)CC1	-9%	1%	nt	nt
CC(C)(C)C(=O)NN=C1CCC(c2ccccc2)CC1 (stereo not given)	-8%	4%	24	19*
Cc1nc(NC(=O)c2ccccc2)sc1C1(C)CC(c2c(Cl)cccc2Cl)=NO1 (stereo not given)	-24%	32µM*	4	2
C(=N\Nc1nc2ccccc2s1)/c1cccs1	-16%	17%	103*	50*
C[C@H](NC(=O)CNC(=O)[C@@H](NC(=O)[C@H](Cc1ccccc1)NC(=O)CNC(=O)CNC(=O)[C@@H](N)Cc1ccccc1)[C@@H](C)O)C(=O)N[C@@H](CCCN=C(N)N)C(=O)N[C@@H](CCCCN)C(=O)N[C@@H](CO)C(=O)N[C@@H](C)C(=O)N[C@@H](CCCN=C(N)N)C(=O)N[C@H](CN)CCCCN	3%[6.7 µM]	nt	nt	nt
O=C(Nc1ccc(Cl)cc1Cl)c1ccc2c(=O)n3c(nc2c1)CCC3	-1%	-3%	nt	nt
CCOC(=O)c1ccc(NC(=O)CC2Nc3cc(C)c(C)cc3NC2=O)cc1 (stereo not given)	0%	-5%	nt	nt
COc1ccc(-c2ccc(=O)n(Cc3c(F)cccc3Cl)n2)cc1	-8%	10%	48*	23*
CCOc1ccc(C(=O)Nc2nnc(SCc3cc(=O)n4ccccc4n3)s2)cc1	32%	-1%	nt	nt
Cc1ccc(C(=O)N[C@H](C(=O)Nc2sccc2C(N)=O)C(C)C)cc1	4%	-11%	18	18*
CCOc1ccccc1CN1CCN(Cc2ccc3cccc(OC)c3n2)CC1CCO (stereo not given)	-18%	25µM*	-12	-1
Cc1cccc(NC(=O)CN2C(=O)N/C(=C/c3ccc(-c4cccc(C(=O)O)c4C)o3)C2=O)c1	1%	nt	45*	27*
Cc1csc(NC(=O)c2ccc(Cl)cc2[N+](=O)[O-])n1	-22%	-16%	128*	46*
Cc1cccc(NC(=S)N/N=C/c2ccc([N+](=O)[O-])s2)c1	-12%	0%	32*	19
Cc1ccc(NC(=S)N/N=C2\CC3CC=CC23)c(C)c1 (stereo not given)	12%	-27%	56	20*
O=C(Nc1csc([N+](=O)[O-])c1)Nc1c(Cl)cccc1Cl	-16%	-3%	-13	1
CCCc1ccc(/C=C2\C(=O)c3ccccc3C(O)=C2C(=O)OCC)cc1	nt	8.9µM*	-3	20*
Cc1ccc(-c2nc(N)n(C(=O)Cc3ccccc3)n2)cc1	-10%	1%	13	8
Cc1ccccc1-c1cn(-c2ccccc2)c(=S)[nH]1	0%	0%	6	-4
SMILES	FMDV antiviral	Sm TGR inh	Shiga toxin inh	CHX counter
O=C(Cn1cnc2nc3c(cc2c1=O)CCCC3)Nc1ccc(F)cc1Cl	-10%	1%	nt	nt
COc1ccc(OC)c(Cc2nnc(CCC(=O)N3CCCCCC3)o2)c1	39%	-4%	-11	-3
Fc1ccc(NC(=S)Nc2cccc3ccccc23)cc1F	6%	-20%	45*	46*
CC(=O)O[C@H]1C(=O)[C@@]2(C)C([C@H](OC(=O)c3ccccc3)[C@]3(O)C[C@H](OC(=O)[C@H](O)[C@@H](NC(=O)c4ccccc4)c4ccccc4)C(C)=C1C3(C)C)[C@]1(OC(C)=O)CO[C@@H]1C[C@@H]2OC(=O)[C@H](C)NC(=O)c1ccc(-c2c3ccc(=O)cc-3oc3cc(O)ccc23)c(C(=O)O)c1 (stereo not given in full)	nt	nt	+	22
CCOC(=O)c1ccc(N2C(=O)c3n[nH]c(-c4ccco4)c3C2c2cccc(F)c2)cc1 (stereo not given)	?	4%	nt	nt
CC(C)c1nnc(N2C(=O)C(O)=C(C(=O)c3cccs3)C2c2ccccc2)s1 (stereo not given)	-9%	-26%	55*	21*
COc1cccc(-c2nc3ccc(C(=O)NC(C)Cc4cccnc4)cc3o2)c1 (stereo not given)	9%	2%	28*	29*
CCCCN(CC)CCCNC(=O)c1cc2cc3ccc(C)cc3nc2o1	-16%	-21%	-6	-4
O=C(NC(=S)Nc1ccc(N2CCN(C(=O)c3ccccc3)CC2)cc1)c1cccs1	?	?	-9	-4
Cc1cccc(N2CCN(S(=O)(=O)c3cn(C)c(C)n3)CC2)c1C	0%	1%	nt	nt
C/C(CC(=O)Nc1ccc(C)c(Cl)c1)=N\NC(=O)c1cccc(O)c1	14%	?	56*	57*
CCOC(=O)C1CCN(c2ccc(-c3cccs3)nn2)CC1	-25%	4%	99*	37*
Cc1cccc(C2NC(=O)c3ccccc3N2)c1 (stereo not given)	27%	nt	nt	nt
Nc1ccccc1NC(=O)NC(=O)c1ccccc1	50%	4%	nt	41*

High-throughput results (PubChem)
